In PubChem BioAssay (EPA / NIEHS):
Active and inactive are the calls of the source. How the source made its calls: active means hit-call score of the fitted dose curve at least 0.9, where 1 is the maximum; inactive means score below 0.9.

assay: BSK_hDFCGF_SRB: Viability Assessment in the BioMAP Diversity Plus: hDFCGF Assay (AID 2283061); settings: primary human foreskin fibroblasts;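 further: cells exposed to compound for 24 h before the read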
Experimental: BSK_hDFCGF is a cell-based, multiplexed-readout assay that uses foreskin fibroblast, a human skin primary cell, with measurements taken at 24 hours after chemical dosing in a 96-well plate.BSK_hDFCGF_SRB is an assay component measured in the BSK_hDFCGF assay. It measures 0.1% sulforhodamine related to cell death using Sulforhodamine staining technology.Data from the assay component BSK_hDFCGF_SRB was analyzed into 1 assay endpoint. This assay endpoint, BSK_hDFCGF_SRB, was analyzed with bidirectional fitting relative to DMSO as the negative control and baseline of activity. Using a type of viability reporter, gain or loss-of-signal activity can be used to understand changes in the signaling. Furthermore, this assay endpoint can be referred to as a primary readout, because this assay has produced multiple assay endpoints where this one serves a signaling function. To generalize the intended target to other relatable targets, this assay endpoint is annotated to the cell morphology intended target family, where the subfamily is cell conformation.
The levels of cell surface (or secreted, indicated by the prefix "s") biomarker endpoints were measured by ELISA. Overt cytotoxicity to cells in confluent adherent cultures (all systems other than the BT system) was assessed by measuring total protein levels using sulforhodamine B (SRB) staining in parallel cultures at the time of biomarker measurements, indicated as SRB endpoints. For proliferation assays for adherent cell types, individual cell types are cultured at sub-confluence and relative cell numbers quantified by SRB staining at time points optimized for each system (48 h: 3C and CASM3C systems; 72 h: BT and HDF3CGF systems; 96 h: SAg system). SRB was performed by staining cells with 0.1% SRB after fixation with 10% TCA and reading wells at 560 nm.Viability and proliferation of PBMC (T cells) was quantified by Alamar Blue reduction for the SAg and BT systems. For PBMC viability (referred to as PBMC Cytotoxicity within the assay endpoint names), cells were plated (75,000/well in a 96-well plate) and then chemical samples added for 1 h before addition of activators, SEB and TSST-1 (20 ng/mL final concentration each). Cells were incubated for 90 h. Then, Alamar Blue (20 uL/well) (Invitrogen, Cat DAL1100) was added for 6 h, and the plates were read with a fluorescence microplate reader at 546/580 nm (excitation/emission). For PBMC proliferation, cells were plated and activated as above but incubated for only 16 h prior to addition of Alamar Blue. Plates were read after 6 h.

SMILES	outcome	AC50
CCO[Si](CCCNC(N)=O)(OCC)OCC	inactive	–
O=C(Nc1ccc(Cl)cc1)Nc1ccc(Cl)c(Cl)c1	–	0.138 µM (active)
Cc1oc2c(NC(=O)c3c(Cl)cccc3Cl)cccc2c1C(C)(C)O	inactive	–
C[C@]12CC[C@@H]3c4ccc(O)cc4CC[C@H]3[C@@H]1CC[C@H]2O	inactive	–
CN(C[C@@H](CC[N+]12CCC(C3CCCCC3)(CC1)CC2)c1ccc(Cl)c(Cl)c1)C(=O)c1cc(C(F)(F)F)cc(C(F)(F)F)c1	–	5.86 µM (active)
Clc1ccccc1C(c1ccccc1)(c1ccccc1)n1ccnc1	–	9.78 µM (active)
CCCCCCCCCC(=O)O	inactive	–
COc1ccc2cc(S(=O)(=O)N[C@H](CC(=O)N[C@H](Cc3ccc(CN4[C@H](C)CCC[C@@H]4C)cc3)C(=O)N(C)C(C)C)c3ccc4c(c3)OCO4)ccc2c1	–	27.7 µM (active)
CCCC(=O)OCCC(C)C	inactive	–
CN1C(=O)CC[C@H]1c1cccnc1	inactive	–
CCCCCCCCN(C)CCCCCCCC	inactive	–
O=C=NCCCCCCN=C=O	inactive	–
O=c1ccc2ccccc2o1	inactive	–
CCCCOC(=O)CC(CC(=O)OCCCC)(OC(C)=O)C(=O)OCCCC	inactive	–
CCCCCCCC[Si](OCC)(OCC)OCC	inactive	–
CC(O)CC(C)(C)O (stereo not given)	inactive	–
Cc1cc(F)ccc1-c1cc(N2CC[C@@H](O)[C@H]2CO)ncc1N(C)C(=O)C(C)(C)c1cc(C(F)(F)F)cc(C(F)(F)F)c1	–	15.7 µM (active)
O=c1[nH]sc2ccccc12	–	7.21 µM (active)
Oc1ccc2ccccc2c1	inactive	–
OCCO	inactive	–

SMILES	outcome	AC50
O=C(O)c1ccccc1C(=O)OCc1ccccc1	inactive	–
Cc1cn([C@H]2C[C@H](N=[N+]=[N-])[C@@H](CO)O2)c(=O)[nH]c1=O	inactive	–
CC(=O)N1CCN(c2ccc(OC[C@H]3CO[C@](Cn4ccnc4)(c4ccc(Cl)cc4Cl)O3)cc2)CC1	–	32.9 µM (active)
CC(C)(C)c1csc(-c2cc3cc(OCc4ccccc4CC(=O)O)ccc3o2)n1	–	17.2 µM (active)
NC(=O)c1nc(-c2cccc(-c3cc(F)ccc3OCC(F)(F)C(F)(F)F)c2)n[nH]1	–	36.4 µM (active)
c1ccc2n[nH]nc2c1	inactive	–
Oc1ccccc1	inactive	–
COc1cccc([C@H](O)C2CCN(CCc3ccc(F)cc3)CC2)c1OC	inactive	–
Cc1c2ccccc2c(C)c2c1ccc1ccccc12	inactive	–
CCCCCCCCCCCO	–	30 µM (active)
NCc1cccc(C2CCN(C(=O)c3ccc(C#Cc4ccccc4F)o3)CC2)c1	–	10.1 µM (active)
O=C(O)Cn1c(=O)n(Cc2ccc(Br)cc2F)c(=O)c2ccc(Cl)cc21	inactive	–
CCCCCCCCOc1ccc(C(=O)c2ccccc2)c(O)c1	inactive	–
CC1=CC(=O)/C(=C(/C)O)C(=O)O1	inactive	–
CC[C@H](NC(=O)c1cc(F)ccc1NS(=O)(=O)c1cccc2cccnc12)c1ccccc1	inactive	–
CCCCCCCCOC(=O)c1cc(O)c(O)c(O)c1	–	18.5 µM (active)
O=C(O)c1ccccc1-n1cc(C(=O)O)c(=O)c2cc(Nc3c(F)cc(F)cc3Cl)c(Cl)cc21	inactive	–
CCCCCc1ccc(N)cc1	inactive	–
CCN(Cc1cccc(S(=O)(=O)O)c1)c1ccc(C(=C2C=CC(=[N+](CC)Cc3cccc(S(=O)(=O)O)c3)C=C2)c2ccccc2S(=O)(=O)[O-])cc1	inactive	–
CC1(C)NC(=O)N(c2ccc([N+](=O)[O-])c(C(F)(F)F)c2)C1=O	inactive	–
